High-throughput results: PubChem, National Center for Advancing Translational Sciences (NCATS)
Vaccinia Venus: vaccinia inhibition (Venus reporter); Vaccinia virus Venus reporter expression, fluorescence; Potency, µM (top dose mostly 36.5 µM), for inactives: top-dose activity change, negative = inhibition, actives largely listed as inhibitors; 0.46% of 330,000 active; calls by dose curve; tested in A549 cells; also: potency is read from the fitted curve at half-maximal effect; % is scaled to controls: 0 for no effect and ±100 for the full control effect; nearly all actives have a fitted effect of over 30% in size
LASV entry inh: Lassa virus entry inhibition. Lassa virus pseudotype entry inhibition, cell reporter. 1.2% of 300,000 active. AID 540256. Potency, µM (top dose mostly 37.9 µM), for the others: at the highest dose activity change, negative = inhibition, usual class: inhibitors; calls by dose curve; tested in HEK293 cells; also: potency is read from the fitted curve at half-maximal effect; % is scaled to controls: 0 for no effect and ±100 for the full control effect; nearly all actives have a fitted effect of over 50% in size
VACV mCherry inh: inhibitors of vaccinia virus infection (mCherry reporter signal). Potency, µM (doses to about 36.5 µM), inactives show at the highest dose activity change, negative = inhibition, most hits filed as inhibitors. Vaccinia virus mCherry reporter infection, fluorescence. 0.63% of 310,000 active; calls by dose curve; tested in A549 cells; also: potency is read from the fitted curve at half-maximal effect; % is scaled to controls: 0 for no effect and ±100 for the full control effect; nearly all actives have a fitted effect of over 35% in size
CHX counter: affects cycloheximide protein synthesis inhibition readout, counter-screen. cell reporter, cycloheximide protein synthesis inhibition counterscreen. max response, %. 12% of 300,000 active. AID 2314; in the data active = max response mostly above about 13%, no sharp cut-off; inactive = mostly below about 14%; also: read at 38.3 µM for the half of the compounds with a filed dose; 0% is about no effect
Marburg entry inh: Marburg virus entry inhibition; Potency, µM (titrated, usually from 37.8 µM), inactives show at the highest dose activity change, negative = inhibition, usual class: inhibitors; 1.8% of 300,000 active; Marburg virus pseudotyped entry inhibition, cell reporter; calls by dose curve; tested in HEK293 cells; also: potency is read from the fitted curve at half-maximal effect; % is scaled to controls: 0 for no effect and ±100 for the full control effect
Shiga inhibitor: inhibitors of Shiga toxin in Vero cells. Vero cells, Shiga toxin protein synthesis inhibition reporter. inhibition, % at 38.7 µM. 9.2% of 290,000 active. AID 2315; in the data active = inhibition mostly above about 28%, no sharp cut-off; inactive = mostly below about 43%; also: 0% is about no effect
* hit, by the source's call; i = inactive; ? = inconclusive; . = not tested or not shown; + = active, no number; ! = a repeat was not active; [ ] = another dose, or the depositor's remark. The entries come from a sample that favours hits as a whole.

SMILES	Vaccinia Venus	LASV entry inh	VACV mCherry inh	CHX counter	Marburg entry inh	Shiga inhibitor
CCCCOc1ccc(CSCCNC(=S)Nc2ccccc2)cc1	-18%	?	-27%	-3	-18%	18
CC(=O)OC1CC[C@@]2(C)C3CC(=O)[C@]4(C)C(C(C)=O)=CCC4C3CC[C@H]2C1 (some centres not stated)	0%	.	i	.	.	.
COc1cc(OC)cc(C(=O)N[C@H](C(=O)OCc2cc(=O)oc3cc(C)ccc23)C(C)C)c1	-8%	-1%	32%	-2	?	12
NC(=O)c1nn2c(C(F)(F)F)cc(-c3ccc(Br)cc3)nc2c1Cl	-23%	20%[46.1 µM]	-21%	.	.	.
O=c1c(=Nc2ccccc2O)c(=O)c2ccccc12	3%	13%	-10%	21*	7%[46.1 µM]	108*
COc1ccccc1/C=N/NC(=O)c1c(-c2ccccc2)noc1C	-15%	12%[46.1 µM]	-1%	-7	1%[46.1 µM]	-7
CCOc1ccc(NC(=S)NC(=O)/C=C/c2ccc(Br)cc2)c([N+](=O)[O-])c1	-7%	21µM*	-10%	-2	-24%	-3
NC1=NCC(O)=C1c1nc2ccccc2[nH]1	-13%	8%	i	1	7%	14
COC(=O)N/N=C/c1ccc(OC(=O)/C=C/c2ccco2)cc1	-10%	16%[46.1 µM]	i	12	3%[46.1 µM]	30
N#CCSc1ccsc1C(=O)Nc1ccc(F)cc1	.	8%	.	22*	1%	32
CCCCCCC(NC(=O)Cc1ccc2ccccc2c1)C(=O)O (configuration not stated)	-9%	.	i	.	.	.
O=C(CSc1nnc(-c2ccco2)c(-c2ccco2)n1)Nc1ccccc1	-10%	-11%	.	31*	-3%	27
Cc1ccc(OCCNC(=O)c2ccccc2O)cc1	-18%	25%	-5%	12*	28%	33
CC1=CC2=NC(=O)/C(=C\c3ccc(-c4ccc(Cl)cc4)o3)C(=N)N2O1	.	8%	.	18*	19%	0
CC(C)(C)OC(=O)N1CCC(c2c(C(=O)NCCN3CCOCC3)cnn2-c2cccc(Cl)c2)CC1	-3%	?	-14%	.	.	.
C/C(=C\C(=O)O)C(=O)Nc1nccs1	10%	0%	.	-3	-3%	-6
Cc1ccc(-c2nnc(CSc3nncn3N)o2)cc1	-4%	4%	-15%	19*	?	35
C/C(=N\NC(=O)c1ccco1)c1ccc(C(=O)O)s1	.	.	.	50*	.	80*
COc1cc(NC(=O)CC(C)S(=O)(=O)c2cc3c4c(c2)CCN4C(=O)CC3)cc(OC)c1 (configuration not stated)	3%	-1%[46.1 µM]	-8%	.	.	.
O=C(CCO)c1ccc(O)cc1	-2%	.	-5%	-3	.	-12
O=C(O)CSc1nnc(NC(=O)c2ccc3c(c2)OCO3)s1	-4%	8.9µM*	i	-9	?	-27
COC(=O)N1C(C=Cc2ccc3c(c2)OCO3)=Cc2ccccc2C1CC(C)=O (configuration not stated)	.	?	.	.	-12%[14.2 µM]	.
O=[N+]([O-])c1nn(-c2ccc3c(c2)OCCO3)n(O)c1=NCc1ccc(F)cc1	-14%	?	-23%	103*	?	92*
CCc1ccc(NC(=O)c2cc(C)nn2-c2ccccc2)cc1	-17%	?	?	13*	-29%	26
CC1CCN(CCCC(=O)c2ccc(F)cc2)CC1	.	.	.	-1	.	-2
SMILES	Vaccinia Venus	LASV entry inh	VACV mCherry inh	CHX counter	Marburg entry inh	Shiga inhibitor
N#C/C(=C\c1ccc2c(c1)OCCO2)C(=O)Nc1nccs1	5%	.	11%	27	8%[46.1 µM]	94*
CCCN1CNc2c(c(=O)[nH]c(=S)n2CCC(C)(C)C)C1	-22%	.	-26%	.	.	.
CC(C)[C@@]1(NC(=O)[C@@H]2C[C@@H]3c4cccc5[nH]cc(c45)C[C@H]3N(C)C2)O[C@@]2(O)[C@@H]3CCCN3C(=O)[C@H](Cc3ccccc3)N2C1=O	-27%	?	-15%	-2	5.6µM*!	-3
CCN(CC)S(=O)(=O)c1ccc2c(c1)N(CC(=O)NCCc1ccccc1)C(=O)CO2	-20%	12%[46.1 µM]	-2%	.	12%[46.1 µM]	.
Clc1ccc(-c2nnn3c2nc(N2CCCCC2)c2ccccc23)cc1	3%	3%[46.1 µM]	6%	.	-2%[46.1 µM]	.
O=C(CSCc1c(Cl)cccc1Cl)NCc1ccco1	-19%	-5%	.	-1	13%	2
CCc1c(C)sc(NC(=O)c2ccoc2C)c1C(N)=O	-22%	5%	-8%	22*	-12%	12
CC(C)OC(=O)c1c2c(n3ccccc13)C(=O)c1ccccc1C2=O	-15%	9%	?	-2	20%[46.1 µM]	-2
